Measured values published in PubChem BioAssay (NCATS).
Results filed as inconclusive are left out. Where a call stands in place of a potency, no number is given. Active and inactive are the calls of the source. Unless noted, calls follow the shape of the dose curve; as a rule, active = well fitted curve in the direction sought with a large enough effect; inconclusive = small, poorly fitted or top-dose-only effect, or another doubt; inactive = no such curve, though single readings can be large; an effect the other way counts as inactive or inconclusive.

Assays:
[1] = Cell Viability - Jurkat (AID 426;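 active = dose-dependent loss of cell ATP signal giving a full or clear fitted curve, ranked by lower potency value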; also: potency is read from the fitted curve at half-maximal effect); conditions: qHTS
Procedure, shortened: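 qHTS, 1536-well; Jurkat E6-1, 5000 cells/well, complete medium; cpd 40 hr, 37 °C; CellTiter-Glo 20 min RT; luminescence. AC50 by Hill fit.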

[2] = Cell Viability - MRC5 (AID 434; calls by dose curve;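 also: potency is read from the fitted curve at half-maximal effect; potency reflects cytotoxicity seen as loss of intracellular ATP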); conditions: MRC5 lung fibroblast viability, qHTS
Procedure, shortened: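 qHTS cytotoxicity in human lung fibroblast MRC5 cells; 40 hr treatment, 37 °C; cellular ATP by luciferase luminescence; DMSO = 0%, 100 uM tamoxifen = 100% inhibition; Hill-fit AC50.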

[3] = Cell Viability - NIH 3T3 (AID 541); conditions: NIH 3T3 cell viability, qHTS; activity change, negative = cytotoxicity: at 92.2 µM (top of the series); also: nearly all actives have a fitted effect of over 25% in size
Procedure, shortened: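 Luminescent ATP signal (CellTiter-Glo) served as the viability read-out after NIH 3T3 cells were exposed to compounds over a concentration range for 40 hr at 37 °C. Hill-equation modelling of concentration-response data gave AC50.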

[4] = Cell Viability - H-4-II-E (AID 543); conditions: H-4-II-E rat hepatoma viability; series mostly up to 92.2 µM; also: nearly all actives have a fitted effect of over 35% in size
Procedure, shortened: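 Luminescent ATP signal (CellTiter-Glo) served as the viability read-out, with cytotoxicity seen as a concentration-dependent ATP drop. Cells were treated for 40 hours in complete medium. AC50 values derive from Hill-equation modelling.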

[5] = Cell Viability - LYMP2-022 (AID 987); conditions: LYMP2-022 lymphoblastoid cell viability; series mostly up to 92.2 µM; also: nearly all actives have a fitted effect of over 55% in size
Procedure, shortened: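 qHTS: human lymphoblastoid cells 2500/well; 5 hr 37 C; cpd added; 24 hr 37 C; CellTiter-Glo, 30 min RT; luminescence. AC50 via Hill fit; tetraoctylammonium bromide positive ctrl.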

[6] = target: Estrogen receptor (Homo sapiens) (UniProt P03372); assay: qHTS assay for small molecule antagonists of estrogen receptor alpha signaling (AID 588513; active = well fitted curve in the direction sought with a large enough effect in the signal ratio, with a control signal flat, not every such curve was filed as active; the % refers to the signal ratio); conditions: ER-alpha-UAS-bla HEK293, beta-lactamase ratio, antagonist mode; series mostly up to 76.9 µM
Procedure, shortened: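 Beta-lactamase reporter, antagonist mode, HEK 293 GripTite cells; 0.5nM E2 stimulus, 18 h, 37 C; CCF4 dye 2 h RT; fluorescence. IC50 and efficacy from Hill fits, normalized to E2 and DMSO.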

[7] = target: Estrogen receptor (Homo sapiens) (UniProt P03372); assay: qHTS assay for small molecule agonists of estrogen receptor alpha signaling (AID 588514; calls by dose curve; also: nearly all actives have a fitted effect of over 70% in size); conditions: ER-alpha-UAS-bla HEK293, beta-lactamase ratio, 18 h; series mostly up to 76.8 µM
Procedure, shortened: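 Cells were plated at 5000/well, incubated 4 hrs at 37 C, dosed with compound titration series, incubated 18 hrs at 37 C, loaded with CCF4 dye for 2 hrs at RT, then fluorescence was read.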

[8] = qHTS assay for small molecule antagonists of peroxisome proliferator-activated receptor delta signaling (AID 588535; active = well fitted inhibition curve with a large enough effect in the signal ratio, with a control signal flat, not every such curve was filed as active; the % refers to the signal ratio;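 as to max response: cells co-treated with a PPAR-delta agonist as stimulator during compound exposure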); conditions: HEK293T PPARd-UAS-bla, beta-lactamase FRET ratio, 18 h; 460 nm channel
Procedure, shortened: (§1)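 HEK293T PPAR-delta-UAS-bla cells, 4000/well, 2% charcoal/dextran FBS; 5 h 37 C; cpd titration; 18 h 37 C; CCF4 2 h RT; FI 460/530 nm; Hill fit → IC50, efficacy.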

[9] = target: Peroxisome proliferator-activated receptor delta (Homo sapiens) (UniProt Q03181); assay: as above; conditions: HEK293T PPARd-UAS-bla, beta-lactamase FRET ratio, 18 h; series mostly up to 76.7 µM
Procedure, shortened: as §1

[10] = target: Peroxisome proliferator-activated receptor gamma (Homo sapiens) (UniProt P37231); assay: qHTS assay for small molecule agonists of peroxisome proliferator-activated receptor gamma signaling (AID 588536; active = well fitted curve in the direction sought with a large enough effect in the signal ratio, with a control signal flat, not every such curve was filed as active; the % refers to the signal ratio); conditions: HEK293 PPARg-UAS-bla, beta-lactamase ratio, 16 h, percent of rosiglitazone response, DMSO as zero; series mostly up to 76.7 µM
Procedure, shortened: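 HEK293 UAS-bla reporter line, 1% charcoal/dextran FBS; titration, 16 h, 37 C; CCF4 loading 2 h RT; fluorescence 460/530 nm. Normalized to rosiglitazone 2 uM = 100%, DMSO = 0%.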

[11] = qHTS assay for small molecule activators of the p53 signaling pathway (AID 651743; active = well fitted activation curve with a large enough effect in the signal ratio, not every such curve was filed as active; the % refers to the signal ratio); conditions: HCT-116 p53RE-bla, beta-lactamase FRET ratio, 16 h; activation: stronger effect = higher value
Procedure, shortened: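 Read-out is fluorescence intensity from the LiveBLAzer B/G FRET substrate, added for 2 hours at room temperature after HCT-116 p53RE-bla cells had been incubated with compounds for 16 hours at 37 C.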

[12] = qHTS assay for small molecule agonists of the antioxidant response element (ARE) signaling pathway measured by Nrf2-dependant transcriptional activity (AID 720636; active = well fitted curve in the direction sought with a large enough effect in the repeat runs; an effect the other way counts as inactive or inconclusive); conditions: ARE-luc HepG2, Nrf2 luciferase reporter, 16 h; series mostly up to 92.4 µM
Procedure, shortened: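 ARE-luc HepG2 cells carrying an Nrf2-responsive luciferase reporter, in medium with 1% dialyzed FBS, exposed to compound for 16 hr at 37 C, 5% CO2. Luminescence read 30 min after ONE-Glo addition.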

[13] = Cell Viability - LYMP2-024 (AID 988); conditions: LYMP2-024 lymphoblastoid cell viability; series mostly up to 92.2 µM; also: nearly all actives have a fitted effect of over 60% in size
Procedure, shortened: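 Steps: seed 2500 cells/well, 5 hr 37 C; add compound, 24 hr 37 C; add CellTiter-Glo, 30 min room temperature; read luminescence. AC50 derived by Hill modelling of concentration-dependent ATP loss.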

[14] = target: Bile acid receptor (Homo sapiens) (UniProt Q96RI1); assay: qHTS assay for small molecule agonists of farnesoid X receptor signaling (AID 588527; calls by dose curve); conditions: HEK293T FXR-UAS-bla, beta-lactamase ratio, 16 h; stronger effect = higher value
Procedure, shortened: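 Quantitative HTS used FXR-UAS-bla HEK293T cells with 16 h compound incubation at 37 C. EC50 values came from concentration-response curves normalized to chenodeoxycholic acid.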

[15] = target: Vitamin D3 receptor (Homo sapiens) (UniProt P11473); assay: qHTS assay for small molecule agonists of vitamin D receptor signaling (AID 588543; calls by dose curve); conditions: HEK293T VDR-UAS-bla, beta-lactamase ratio, 16 h; series mostly up to 76.8 µM
Procedure, shortened: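 β-lactamase reporter, VDR-UAS-bla HEK293T, agonist mode. Cells plated 5 h at 37 °C, compound titration 16 h at 37 °C, CCF4 dye 2 h RT, ratio 460/530 nm. Hill fit → EC50, efficacy vs 50 nM 1α,25-(OH)2D3.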

[16] = target: Thyroid hormone receptor beta (Homo sapiens) (UniProt P10828); assay: qHTS assay for small molecule agonists of thyroid hormone receptor beta signaling (AID 588545; calls by dose curve); conditions: TR-UAS-bla GripTite HEK 293, beta-lactamase ratio, agonist mode, 18 h; series mostly up to 76.7 µM
Procedure, shortened: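 Cells (2500/well) were seeded, incubated 4 hrs at 37 C, dosed with a compound series, incubated 18 hrs, loaded with CCF4 dye for 2 hrs at RT, then read for fluorescence. Data were scaled between DMSO (0%) and 10 nM T3 (100%).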

[17] = target: Glucocorticoid receptor (Homo sapiens) (UniProt P04150); assay: qHTS assay for small molecule agonists of glucocorticoid receptor signaling (AID 588532; active = well fitted curve in the direction sought with a large enough effect in the signal ratio, with a control signal flat; the % refers to the signal ratio); conditions: HeLa MMTV-bla, beta-lactamase ratio, agonist, 18 h; stronger effect = higher value; percent of dexamethasone control, DMSO zero
Procedure, shortened: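 Using MMTV-bla HeLa cells in medium with 1% stripped FBS and 25 mM HEPES, compounds were titrated and incubated overnight-length (18 h). Beta-lactamase cleavage of CCF4 was quantified by dual-emission fluorescence.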

[18] = target: Glucocorticoid receptor (Homo sapiens) (UniProt P04150); assay: qHTS assay for small molecule antagonists of glucocorticoid receptor signaling (AID 588533; active = well fitted inhibition curve with a large enough effect in the signal ratio, with a control signal flat, not every such curve was filed as active; the % refers to the signal ratio;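 also: cells stimulated with 2 nM dexamethasone as agonist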); conditions: HeLa MMTV-bla, GRE beta-lactamase ratio, antagonist mode, 18 h; series mostly up to 76.8 µM
Procedure, shortened: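 Antagonist-mode qHTS: compound titrations added to GRE-bla HeLa cells, then dexamethasone 2 nM final; 18 h, 37 C. CCF4 FRET fluorescence normalized to dexamethasone and DMSO; IC50 from Hill fit.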

[19] = Cell Viability - HepG2 (AID 433; calls by dose curve;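 also: potency is read from the fitted curve at half-maximal effect; potency for ATP loss meaning cytotoxicity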); conditions: qHTS
Procedure, shortened: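 ATP luminescence (CellTiter-Glo) after 40 h compound exposure, 37 °C, HepG2, 1500 cells/well, complete medium. Normalized: DMSO = basal, 100 uM tamoxifen = 100% inhibition. AC50 via standard Hill equation.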

[20] = qHTS assay for environmental chemicals that activate the Aryl hydrocarbon Receptor (AhR) signaling pathway (AID 651777); conditions: 1A2-DRE human hepatoma cells, luciferase, 24 h; activation: stronger effect = higher value; also: nearly all actives have a fitted effect of over 15% in size
Procedure, shortened: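 Human hepatoma 1A2-DRE cells stably carrying a DRE/CYP1A2 promoter–luciferase reporter, 1,200 cells/well, exposed to compound 24 hr at 37 C. Luciferase read by One-Glo luminescence after 30 min at room temperature; increased signal marks AhR activation.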

Glucocorticoid receptor (Homo sapiens), sequence (P04150 whole entry, looked up): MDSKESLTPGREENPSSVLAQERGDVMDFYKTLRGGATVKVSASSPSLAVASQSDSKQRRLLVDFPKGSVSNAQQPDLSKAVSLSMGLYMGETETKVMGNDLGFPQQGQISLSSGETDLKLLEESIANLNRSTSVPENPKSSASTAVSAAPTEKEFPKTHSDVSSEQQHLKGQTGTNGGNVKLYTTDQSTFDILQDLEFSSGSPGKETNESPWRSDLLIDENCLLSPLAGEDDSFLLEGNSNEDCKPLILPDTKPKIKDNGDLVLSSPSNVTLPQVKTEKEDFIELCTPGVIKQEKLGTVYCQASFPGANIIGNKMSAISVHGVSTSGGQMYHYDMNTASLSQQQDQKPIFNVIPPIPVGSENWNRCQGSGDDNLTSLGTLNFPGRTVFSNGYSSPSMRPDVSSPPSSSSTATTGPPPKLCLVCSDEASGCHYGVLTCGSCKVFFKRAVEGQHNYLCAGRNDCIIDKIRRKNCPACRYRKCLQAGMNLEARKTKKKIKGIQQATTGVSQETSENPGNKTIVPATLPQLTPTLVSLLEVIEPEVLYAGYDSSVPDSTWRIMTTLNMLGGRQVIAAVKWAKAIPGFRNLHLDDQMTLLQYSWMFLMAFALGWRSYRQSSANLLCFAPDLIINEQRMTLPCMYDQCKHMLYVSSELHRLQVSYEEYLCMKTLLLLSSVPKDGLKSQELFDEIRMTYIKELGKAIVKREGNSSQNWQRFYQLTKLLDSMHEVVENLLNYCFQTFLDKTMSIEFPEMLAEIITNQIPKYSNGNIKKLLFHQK
Vitamin D3 receptor (Homo sapiens), sequence (P11473 whole entry, looked up): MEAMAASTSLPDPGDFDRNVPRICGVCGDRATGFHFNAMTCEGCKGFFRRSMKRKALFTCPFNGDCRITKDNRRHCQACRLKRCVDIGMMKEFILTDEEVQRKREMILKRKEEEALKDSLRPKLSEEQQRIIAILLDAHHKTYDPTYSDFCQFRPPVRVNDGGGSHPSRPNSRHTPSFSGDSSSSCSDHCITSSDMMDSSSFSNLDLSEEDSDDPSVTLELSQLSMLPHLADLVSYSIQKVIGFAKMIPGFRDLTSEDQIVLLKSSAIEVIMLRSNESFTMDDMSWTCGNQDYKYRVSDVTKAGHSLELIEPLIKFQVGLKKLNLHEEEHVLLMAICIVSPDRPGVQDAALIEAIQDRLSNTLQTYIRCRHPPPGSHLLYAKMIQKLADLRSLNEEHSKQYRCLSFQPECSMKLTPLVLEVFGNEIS
Thyroid hormone receptor beta (Homo sapiens), sequence (P10828 whole entry, looked up): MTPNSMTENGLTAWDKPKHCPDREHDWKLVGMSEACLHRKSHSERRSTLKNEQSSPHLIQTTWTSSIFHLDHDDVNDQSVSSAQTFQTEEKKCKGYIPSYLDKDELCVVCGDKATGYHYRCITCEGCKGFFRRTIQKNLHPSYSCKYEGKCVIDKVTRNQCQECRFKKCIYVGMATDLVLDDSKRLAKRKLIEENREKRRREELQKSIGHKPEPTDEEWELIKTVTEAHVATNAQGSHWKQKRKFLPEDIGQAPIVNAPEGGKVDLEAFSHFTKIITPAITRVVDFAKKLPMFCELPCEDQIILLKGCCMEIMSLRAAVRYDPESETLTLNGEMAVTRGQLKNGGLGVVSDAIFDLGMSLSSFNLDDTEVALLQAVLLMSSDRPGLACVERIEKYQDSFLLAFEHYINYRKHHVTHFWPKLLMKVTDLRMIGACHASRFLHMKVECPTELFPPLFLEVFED
Peroxisome proliferator-activated receptor gamma (Homo sapiens), sequence (P37231 whole entry, looked up): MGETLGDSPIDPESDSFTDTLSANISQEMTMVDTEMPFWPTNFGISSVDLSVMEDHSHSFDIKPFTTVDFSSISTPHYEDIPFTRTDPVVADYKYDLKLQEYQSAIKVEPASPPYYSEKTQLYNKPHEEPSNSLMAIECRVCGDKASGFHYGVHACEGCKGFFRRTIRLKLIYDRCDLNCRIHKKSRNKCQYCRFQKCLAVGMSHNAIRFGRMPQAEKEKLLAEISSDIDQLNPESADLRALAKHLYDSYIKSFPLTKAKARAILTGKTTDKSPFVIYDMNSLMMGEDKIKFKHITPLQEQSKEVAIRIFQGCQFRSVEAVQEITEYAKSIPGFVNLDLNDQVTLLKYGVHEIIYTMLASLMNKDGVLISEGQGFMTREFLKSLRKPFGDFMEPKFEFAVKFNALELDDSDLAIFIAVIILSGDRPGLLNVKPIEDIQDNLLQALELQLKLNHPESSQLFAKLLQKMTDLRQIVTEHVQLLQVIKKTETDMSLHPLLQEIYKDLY
Estrogen receptor (Homo sapiens), sequence (P03372 whole entry, looked up): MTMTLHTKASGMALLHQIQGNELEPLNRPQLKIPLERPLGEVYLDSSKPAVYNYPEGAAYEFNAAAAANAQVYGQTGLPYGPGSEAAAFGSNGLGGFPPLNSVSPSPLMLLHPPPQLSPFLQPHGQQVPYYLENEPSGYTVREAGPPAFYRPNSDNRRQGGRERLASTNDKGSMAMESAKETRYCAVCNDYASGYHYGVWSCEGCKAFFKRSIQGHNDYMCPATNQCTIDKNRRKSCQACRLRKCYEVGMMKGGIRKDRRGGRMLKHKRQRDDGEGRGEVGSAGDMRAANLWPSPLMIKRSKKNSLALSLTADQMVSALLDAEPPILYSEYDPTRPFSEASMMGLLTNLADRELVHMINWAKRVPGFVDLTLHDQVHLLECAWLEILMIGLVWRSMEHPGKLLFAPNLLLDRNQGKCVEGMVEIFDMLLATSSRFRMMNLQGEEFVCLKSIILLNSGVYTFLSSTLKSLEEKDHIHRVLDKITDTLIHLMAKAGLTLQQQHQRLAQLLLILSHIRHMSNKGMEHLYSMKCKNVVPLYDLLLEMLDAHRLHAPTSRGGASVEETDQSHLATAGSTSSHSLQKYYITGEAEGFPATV
Peroxisome proliferator-activated receptor delta (Homo sapiens), sequence (Q03181 whole entry, looked up): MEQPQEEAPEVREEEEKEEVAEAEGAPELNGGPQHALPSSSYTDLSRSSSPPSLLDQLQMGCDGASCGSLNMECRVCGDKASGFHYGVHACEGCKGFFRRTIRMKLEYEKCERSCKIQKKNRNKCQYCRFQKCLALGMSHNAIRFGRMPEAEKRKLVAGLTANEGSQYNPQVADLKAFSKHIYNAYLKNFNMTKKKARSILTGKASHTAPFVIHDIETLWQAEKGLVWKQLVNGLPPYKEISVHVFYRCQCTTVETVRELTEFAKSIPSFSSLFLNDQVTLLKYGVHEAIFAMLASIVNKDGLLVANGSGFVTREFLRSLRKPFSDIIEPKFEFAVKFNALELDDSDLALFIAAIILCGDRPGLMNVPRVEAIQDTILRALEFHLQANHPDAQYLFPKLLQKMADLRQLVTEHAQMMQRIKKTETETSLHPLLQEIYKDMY
Bile acid receptor (Homo sapiens), sequence (Q96RI1 whole entry, looked up): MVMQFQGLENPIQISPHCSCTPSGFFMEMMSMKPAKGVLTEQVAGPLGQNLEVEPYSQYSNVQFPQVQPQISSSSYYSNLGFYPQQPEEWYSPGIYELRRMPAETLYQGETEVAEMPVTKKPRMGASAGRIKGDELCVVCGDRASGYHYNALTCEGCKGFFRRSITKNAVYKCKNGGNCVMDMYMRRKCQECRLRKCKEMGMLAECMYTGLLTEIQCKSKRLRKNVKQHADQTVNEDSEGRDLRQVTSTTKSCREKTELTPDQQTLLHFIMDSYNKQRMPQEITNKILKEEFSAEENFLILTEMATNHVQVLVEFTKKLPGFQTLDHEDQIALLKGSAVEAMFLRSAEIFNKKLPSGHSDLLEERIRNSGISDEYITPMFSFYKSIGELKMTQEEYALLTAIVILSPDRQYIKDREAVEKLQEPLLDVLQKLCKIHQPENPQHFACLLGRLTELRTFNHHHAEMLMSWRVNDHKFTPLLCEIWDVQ

SMILES | Potency [1] | Potency [2] | Potency [3] | Potency [4] | Potency [5] | Potency [6] | Potency [7] | max response [8] [%] | outcome [9] | outcome [10] | activation [11] | Potency [12] | Potency [13] | activation [14] | outcome [15] | Potency [16] | activation [17] | outcome [18] | Potency [19] | activation [20]
N#CCc1ccccc1 | > 92 µM (inactive) | > 92 µM (inactive) | inactive | inactive | inactive | inactive | inactive | -33.3 | inactive | inactive | -0.84% (inactive) | inactive |  |  |  |  |  |  |  | 
C=CCBr | > 92 µM (inactive) | > 92 µM (inactive) | inactive |  |  | inactive |  |  |  |  | -2.4% (inactive) | inactive | inactive | -2.82% (inactive) | inactive | inactive |  |  |  | 
O=Cc1ccc2c(c1)OCO2 | > 92 µM (inactive) | > 92 µM (inactive) |  | inactive |  |  |  | -1.49 | inactive | inactive |  | inactive | inactive | 0.344% (inactive) | inactive | inactive | 1.67% (inactive) | inactive |  | 
O=Cc1ccc(Cl)cc1Cl | > 92 µM (inactive) |  | inactive |  | inactive |  |  | -26.8 | inactive | inactive |  | inactive |  |  | inactive | inactive |  | inactive | > 92 µM (inactive) | -0.378% (inactive)
c1ccc(C2CO2)cc1 (stereo not drawn) | > 92 µM (inactive) | > 92 µM (inactive) | inactive | inactive | inactive |  |  | -22 | inactive | inactive | -1.82% (inactive) | inactive | inactive |  | inactive |  | 9.49% (inactive) | inactive |  | 0.299% (inactive)
C=COC(C)=O | > 92 µM (inactive) | > 92 µM (inactive) | inactive | inactive | inactive |  |  |  |  |  |  | inactive | inactive |  |  | inactive |  |  |  | 1.36% (inactive)
ClCC(Br)CBr (stereo not drawn) | > 92 µM (inactive) |  | inactive |  | inactive | inactive | inactive |  |  | inactive | -3.3% (inactive) | inactive | inactive |  | inactive | inactive |  | inactive | > 92 µM (inactive) | -0.863% (inactive)
Cl/C=C/Cl | > 92 µM (inactive) |  |  |  | inactive | inactive |  | -19.1 | inactive |  | -3.7% (inactive) | inactive | inactive |  |  | inactive | -4.99% (inactive) | inactive | > 92 µM (inactive) | 0.896% (inactive)
